Results on 7 sequences are retold here after publication PMC7862700, “An all-to-all approach to the identification of sequence-specific readers for epigenetic DNA modifications on cytosine”.

Holding throughout (assay): DAPPL (digital affinity profiling via proximity ligation, sequencing); 10 mM Tris-HCl pH 7.5, 50 mM NaCl, 1 mM DTT, 4% glycerol, room temperature, 30 min; GST-TFs on glutathione beads, 16-mer random dsDNA library, 0.1% formaldehyde crosslink after washing; high values mean tight binding
Holding throughout (details): protein: recombinant; tags: N-terminal GST; dsDNA, one strand shown

Assay [1] deals with T1, FLI1 (Homo sapiens, UniProt Q01543 1-452).
T1 sequence: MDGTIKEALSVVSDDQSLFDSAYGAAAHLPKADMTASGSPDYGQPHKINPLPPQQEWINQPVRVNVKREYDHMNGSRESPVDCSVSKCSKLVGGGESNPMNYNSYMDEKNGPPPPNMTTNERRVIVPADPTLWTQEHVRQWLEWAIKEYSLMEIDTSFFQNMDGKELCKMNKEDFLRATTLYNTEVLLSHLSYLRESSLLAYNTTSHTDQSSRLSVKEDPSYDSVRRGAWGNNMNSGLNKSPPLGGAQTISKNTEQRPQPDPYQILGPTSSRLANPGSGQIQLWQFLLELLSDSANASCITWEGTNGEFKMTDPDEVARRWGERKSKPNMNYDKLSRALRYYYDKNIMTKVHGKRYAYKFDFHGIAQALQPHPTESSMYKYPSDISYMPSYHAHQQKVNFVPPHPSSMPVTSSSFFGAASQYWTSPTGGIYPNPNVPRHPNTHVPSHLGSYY
The method, boiled down: (§1)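 Human transcription factors fused to GST were expressed in yeast, captured on glutathione beads, given DNA barcodes and pooled with a GST-only negative control. Pools were incubated with 200 nmole of a 16-mer random double-stranded DNA library in Tris/NaCl/DTT/glycerol buffer at room temperature for 30 min. They were then washed, crosslinked with 0.1% formaldehyde, proximity-ligated (BsaI/T4 ligase, 1 h, 37 °C), PCR-amplified and sequenced on an Illumina NextSeq500. Binding signal is each 6-mer's read frequency for a factor divided by its frequency for the GST control.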

The target in assay [2] is T2, ELK1 (Homo sapiens, UniProt P19419 1-428).
T2 sequence: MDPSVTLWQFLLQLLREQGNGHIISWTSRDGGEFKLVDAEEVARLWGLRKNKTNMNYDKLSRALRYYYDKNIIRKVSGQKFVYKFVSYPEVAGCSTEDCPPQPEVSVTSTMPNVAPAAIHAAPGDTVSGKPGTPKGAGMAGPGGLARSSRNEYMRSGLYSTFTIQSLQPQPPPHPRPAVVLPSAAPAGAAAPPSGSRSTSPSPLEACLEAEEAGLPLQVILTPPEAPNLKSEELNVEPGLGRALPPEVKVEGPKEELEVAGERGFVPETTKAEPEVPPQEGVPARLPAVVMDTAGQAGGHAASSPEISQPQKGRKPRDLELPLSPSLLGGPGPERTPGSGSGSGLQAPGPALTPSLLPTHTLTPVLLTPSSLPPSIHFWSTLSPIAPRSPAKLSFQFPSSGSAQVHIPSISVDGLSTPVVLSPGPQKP
The method in brief:
as §1

Assay [3] has as its target T3, GABPA (Homo sapiens, UniProt Q06546 1-454).
T3 sequence: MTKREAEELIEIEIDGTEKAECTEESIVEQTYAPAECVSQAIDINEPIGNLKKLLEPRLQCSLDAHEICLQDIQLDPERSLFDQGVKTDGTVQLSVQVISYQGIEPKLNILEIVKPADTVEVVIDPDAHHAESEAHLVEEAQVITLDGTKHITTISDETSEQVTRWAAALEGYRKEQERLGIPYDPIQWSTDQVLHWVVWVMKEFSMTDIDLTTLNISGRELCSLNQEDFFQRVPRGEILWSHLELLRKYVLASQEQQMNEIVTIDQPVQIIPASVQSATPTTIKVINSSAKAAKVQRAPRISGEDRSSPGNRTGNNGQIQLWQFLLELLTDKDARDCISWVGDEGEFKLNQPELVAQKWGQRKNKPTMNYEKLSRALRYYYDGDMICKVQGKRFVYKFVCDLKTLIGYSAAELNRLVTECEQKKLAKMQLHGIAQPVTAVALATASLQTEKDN
The method, boiled down: as §1

In assay [4] the target is T4, ERG (Homo sapiens, UniProt P11308 1-479).
T4 sequence: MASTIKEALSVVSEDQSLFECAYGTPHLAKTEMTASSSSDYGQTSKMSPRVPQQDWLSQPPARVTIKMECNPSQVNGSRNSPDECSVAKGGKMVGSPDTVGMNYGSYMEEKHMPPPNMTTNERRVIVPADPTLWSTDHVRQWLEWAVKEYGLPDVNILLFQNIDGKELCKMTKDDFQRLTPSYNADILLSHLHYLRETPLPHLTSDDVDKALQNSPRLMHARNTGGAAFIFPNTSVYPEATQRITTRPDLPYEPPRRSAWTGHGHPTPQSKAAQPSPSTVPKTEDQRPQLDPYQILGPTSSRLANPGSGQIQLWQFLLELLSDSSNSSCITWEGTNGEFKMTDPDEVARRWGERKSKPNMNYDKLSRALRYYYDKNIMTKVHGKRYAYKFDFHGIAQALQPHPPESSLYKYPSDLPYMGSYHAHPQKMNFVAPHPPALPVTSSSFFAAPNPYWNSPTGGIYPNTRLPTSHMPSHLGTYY
The method, boiled down: as §1

The target in assay [5] is ELF1 (Homo sapiens, UniProt P32519 1-619). The method, boiled down:
as §1

In assay [6] the target is T5, EHF (Homo sapiens, UniProt Q9NZC4 1-300).
T5 sequence: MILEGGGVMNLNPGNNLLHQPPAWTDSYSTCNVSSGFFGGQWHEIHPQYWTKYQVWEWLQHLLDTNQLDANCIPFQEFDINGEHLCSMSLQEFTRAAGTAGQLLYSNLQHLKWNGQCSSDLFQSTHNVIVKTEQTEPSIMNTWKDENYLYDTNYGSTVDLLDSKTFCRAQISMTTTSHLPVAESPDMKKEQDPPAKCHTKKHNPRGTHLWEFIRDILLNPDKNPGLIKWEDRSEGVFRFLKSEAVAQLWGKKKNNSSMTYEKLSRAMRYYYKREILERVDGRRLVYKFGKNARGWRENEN
The method, boiled down: as §1

Assay [7] addresses SPI1 (Homo sapiens, UniProt P17947 1-270). The method, boiled down:
as §1

Assay [8] concerns the target SPIB (Homo sapiens, UniProt Q01892 1-262). The method in brief: as §1
For assay [9], the target named is T6, ELK3 (Homo sapiens, UniProt P41970 1-407).
T6 sequence: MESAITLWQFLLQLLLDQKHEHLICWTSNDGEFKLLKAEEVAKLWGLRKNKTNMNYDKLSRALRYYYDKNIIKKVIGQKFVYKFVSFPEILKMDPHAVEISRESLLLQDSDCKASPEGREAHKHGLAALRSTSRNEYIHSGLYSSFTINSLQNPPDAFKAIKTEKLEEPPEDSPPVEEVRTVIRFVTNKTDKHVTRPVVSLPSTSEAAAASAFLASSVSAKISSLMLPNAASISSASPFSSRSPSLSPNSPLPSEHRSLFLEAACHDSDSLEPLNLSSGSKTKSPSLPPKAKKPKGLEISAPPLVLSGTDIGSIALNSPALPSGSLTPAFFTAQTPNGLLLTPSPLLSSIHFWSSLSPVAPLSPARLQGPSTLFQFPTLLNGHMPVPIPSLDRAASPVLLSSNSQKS
The method in brief:
as §1

Chain of SPIB (Q01892 whole entry): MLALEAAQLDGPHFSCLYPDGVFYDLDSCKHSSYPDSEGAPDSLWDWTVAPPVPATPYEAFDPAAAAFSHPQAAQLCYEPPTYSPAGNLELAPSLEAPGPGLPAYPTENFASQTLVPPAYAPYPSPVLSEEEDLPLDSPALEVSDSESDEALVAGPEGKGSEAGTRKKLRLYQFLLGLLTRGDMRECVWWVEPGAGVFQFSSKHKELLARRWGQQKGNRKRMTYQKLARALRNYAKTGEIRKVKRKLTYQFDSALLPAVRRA
Chain of ELF1 (P32519 whole entry): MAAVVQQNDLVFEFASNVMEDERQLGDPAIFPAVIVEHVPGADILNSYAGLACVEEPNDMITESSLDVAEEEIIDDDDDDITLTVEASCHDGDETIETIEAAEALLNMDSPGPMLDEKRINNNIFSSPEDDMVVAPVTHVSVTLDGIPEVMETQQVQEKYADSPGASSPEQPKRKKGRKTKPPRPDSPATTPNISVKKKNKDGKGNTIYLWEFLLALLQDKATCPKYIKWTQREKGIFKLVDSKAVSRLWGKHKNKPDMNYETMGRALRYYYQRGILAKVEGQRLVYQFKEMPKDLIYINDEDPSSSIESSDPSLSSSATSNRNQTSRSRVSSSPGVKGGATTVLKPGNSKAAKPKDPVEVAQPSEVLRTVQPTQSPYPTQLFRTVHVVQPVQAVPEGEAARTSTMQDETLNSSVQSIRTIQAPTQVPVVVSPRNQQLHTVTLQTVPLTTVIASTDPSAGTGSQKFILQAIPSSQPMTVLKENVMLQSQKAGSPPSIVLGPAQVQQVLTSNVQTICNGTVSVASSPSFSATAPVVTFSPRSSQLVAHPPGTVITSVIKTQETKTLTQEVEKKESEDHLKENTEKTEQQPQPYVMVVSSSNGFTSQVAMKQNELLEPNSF

On to TCTGAC, for which the binding signal is 1.26 fold enrichment (6-mer frequency, TF over GST control) in assay [1]; 1.19 fold enrichment (6-mer frequency, TF over GST control) in assay [2]; 1.24 fold enrichment (6-mer frequency, TF over GST control) in [3]; 1.16 fold enrichment (6-mer frequency, TF over GST control) in assay [4]; 1.28 fold enrichment (6-mer frequency, TF over GST control) in assay [5]; 1.3 fold enrichment (6-mer frequency, TF over GST control) in assay [6]. In addition, the binding signal in [7] is 1.09 fold enrichment (6-mer frequency, TF over GST control); in [8], 1.25 fold enrichment (6-mer frequency, TF over GST control); in assay [9], 1.24 fold enrichment (6-mer frequency, TF over GST control).

For the sequence ACAAAA, the binding signal is 1.14 fold enrichment (6-mer frequency, TF over GST control) in [1]; 1.11 fold enrichment (6-mer frequency, TF over GST control) in [2]; 1.15 fold enrichment (6-mer frequency, TF over GST control) in assay [3]; 1.18 fold enrichment (6-mer frequency, TF over GST control) in assay [4]; 1.16 fold enrichment (6-mer frequency, TF over GST control) in assay [5]; 1.21 fold enrichment (6-mer frequency, TF over GST control) in [6]. Besides, the binding signal in assay [7] was 1.22 fold enrichment (6-mer frequency, TF over GST control); in [8] it was 1.14 fold enrichment (6-mer frequency, TF over GST control); in [9], 1.16 fold enrichment (6-mer frequency, TF over GST control).

On to ATAATT, for which the binding signal was 1.31 fold enrichment (6-mer frequency, TF over GST control) in [1]; 1.38 fold enrichment (6-mer frequency, TF over GST control) in assay [2]; 1.38 fold enrichment (6-mer frequency, TF over GST control) in assay [3]; 1.4 fold enrichment (6-mer frequency, TF over GST control) in [4]; 1.27 fold enrichment (6-mer frequency, TF over GST control) in assay [5]; 1.37 fold enrichment (6-mer frequency, TF over GST control) in assay [6]. The binding signal in [7] was 1.28 fold enrichment (6-mer frequency, TF over GST control); in assay [8], 1.39 fold enrichment (6-mer frequency, TF over GST control); in assay [9] it was 1.42 fold enrichment (6-mer frequency, TF over GST control).

Regarding TGCTTG, the binding signal in [1] is 1.31 fold enrichment (6-mer frequency, TF over GST control); in assay [2], 1.15 fold enrichment (6-mer frequency, TF over GST control); in assay [3], 1.11 fold enrichment (6-mer frequency, TF over GST control); in [4], 1.15 fold enrichment (6-mer frequency, TF over GST control); in assay [5], 1.18 fold enrichment (6-mer frequency, TF over GST control); in assay [6], 1.31 fold enrichment (6-mer frequency, TF over GST control). Further, the binding signal is 1.17 fold enrichment (6-mer frequency, TF over GST control) in assay [7]; 1.2 fold enrichment (6-mer frequency, TF over GST control) in assay [8]; 1.11 fold enrichment (6-mer frequency, TF over GST control) in assay [9].

AGCCTA: the binding signal in assay [1] was 1.06 fold enrichment (6-mer frequency, TF over GST control); in assay [2] it was 1.05 fold enrichment (6-mer frequency, TF over GST control); in assay [3] it was 1.12 fold enrichment (6-mer frequency, TF over GST control); in assay [4] it was 1.08 fold enrichment (6-mer frequency, TF over GST control); in [5], 1.1 fold enrichment (6-mer frequency, TF over GST control); in assay [6], 1.04 fold enrichment (6-mer frequency, TF over GST control). In addition, the binding signal in assay [7] is 1.02 fold enrichment (6-mer frequency, TF over GST control); in assay [8], 1.02 fold enrichment (6-mer frequency, TF over GST control); in [9], 1.12 fold enrichment (6-mer frequency, TF over GST control).

For the sequence GTAATC, the binding signal is 1.16 fold enrichment (6-mer frequency, TF over GST control) in assay [1]; 1.14 fold enrichment (6-mer frequency, TF over GST control) in [2]; 1.32 fold enrichment (6-mer frequency, TF over GST control) in assay [3]; 1.08 fold enrichment (6-mer frequency, TF over GST control) in [4]; 1.16 fold enrichment (6-mer frequency, TF over GST control) in assay [5]; 1.19 fold enrichment (6-mer frequency, TF over GST control) in [6]. The binding signal in [7] is 1.13 fold enrichment (6-mer frequency, TF over GST control); in assay [8], 1.09 fold enrichment (6-mer frequency, TF over GST control); in [9], 1.11 fold enrichment (6-mer frequency, TF over GST control).

In the case of CCGGAC, the binding signal was 1.47 fold enrichment (6-mer frequency, TF over GST control) in [1]; 1.48 fold enrichment (6-mer frequency, TF over GST control) in assay [2]; 1.41 fold enrichment (6-mer frequency, TF over GST control) in assay [3]; 1.74 fold enrichment (6-mer frequency, TF over GST control) in [4]; 1.44 fold enrichment (6-mer frequency, TF over GST control) in assay [5]; 1.56 fold enrichment (6-mer frequency, TF over GST control) in assay [6]. Besides, the binding signal in assay [7] was 1.41 fold enrichment (6-mer frequency, TF over GST control); in assay [8], 1.57 fold enrichment (6-mer frequency, TF over GST control); in assay [9] it was 1.38 fold enrichment (6-mer frequency, TF over GST control).
